Experimental data taken from the supplement of paper PMC10849652.
Targets with a hit are over-represented here; the source holds about 8,800 in all. About 0.5% of all pairs of compound and target were hits.

Tests used:
Assay in all cases: log2 fold change, soluble protein after heating vs DMSO (PISA); higher = thermal stabilisation; K562 lysate, 10 uM; active = over 0.2 and 3.5 SD of the protein, either way, in both replicates (recomputed)
[1] = compound: C1=CC=C(C=C1)[C@H](COC2=CC3=C(C=C2)NC(=O)N3)NC(=O)C4=CC=CN(C4=O)CC5=CC(=C(C=C5)F)F
In short: (§1)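 Soluble protein was defined as the supernatant remaining after 21,000xg for 90 min, following pooling of heated aliquots and adjustment to 0.5% NP-40 at 4°C. Before that, crude K562 extract at 1 mg/mL protein in PBS pH 7.4 with 1 mM MgCl2 was treated with 10 μM compound for 30 min and heated for 3 min across 48°C-58°C. Quantification used TMTpro 16plex LC-MS/MS with channel sums equalised, and values are log-two fold changes in thermal stability relative to solvent controls from duplicates.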

[2] = compound: CC1=C(SC2=C1C(=N[C@H](C3=NN=C(N32)C)CC(=O)N)C4=CC=C(C=C4)Cl)C
In short: as §1

[3] = compound: CC1=C2C(=CC=C1)N=C(N(C2=O)C3=CC=CC=C3C)CN4C=NC5=C(N=CN=C54)N
In short: as §1

[4] = compound: Cc1sc2c(c1C)C(c1ccc(Cl)cc1)=N[C@@H](CC(=O)OC(C)(C)C)c1nnc(C)n1-2
In short: as §1

[5] = compound: c1ccc([C@@H]2C[C@H]2NC2CCNCC2)cc1
In short: as §1

Measured: log2 fold change

THAP9 (UniProt Q9H5L6)
inactive: [1] 0.024 | [2] 0.039 | [3] 0.165 | [4] -0.194 | [5] -0.284

TMEM87B (UniProt Q96K49)
active: [1] 0.529
inactive: [2] 0.02 | [3] 0.075 | [4] 0.001 | [5] 0.038

TPM3 isoform 2 (UniProt P06753)
UniProt P06753, sequence (P06753 whole entry, looked up): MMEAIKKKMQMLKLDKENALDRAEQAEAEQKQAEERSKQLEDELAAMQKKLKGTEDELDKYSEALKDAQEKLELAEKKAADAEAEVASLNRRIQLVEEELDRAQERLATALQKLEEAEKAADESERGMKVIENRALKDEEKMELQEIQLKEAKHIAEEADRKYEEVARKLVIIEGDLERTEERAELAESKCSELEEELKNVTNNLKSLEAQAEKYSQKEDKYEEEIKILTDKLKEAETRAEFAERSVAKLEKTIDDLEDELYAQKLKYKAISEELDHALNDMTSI
inactive: [1] -0.02 | [2] 0.01 | [3] -0.025 | [4] -0.009 | [5] 0.056

TMEM177 (UniProt Q53S58)
UniProt Q53S58, sequence (Q53S58 whole entry, looked up): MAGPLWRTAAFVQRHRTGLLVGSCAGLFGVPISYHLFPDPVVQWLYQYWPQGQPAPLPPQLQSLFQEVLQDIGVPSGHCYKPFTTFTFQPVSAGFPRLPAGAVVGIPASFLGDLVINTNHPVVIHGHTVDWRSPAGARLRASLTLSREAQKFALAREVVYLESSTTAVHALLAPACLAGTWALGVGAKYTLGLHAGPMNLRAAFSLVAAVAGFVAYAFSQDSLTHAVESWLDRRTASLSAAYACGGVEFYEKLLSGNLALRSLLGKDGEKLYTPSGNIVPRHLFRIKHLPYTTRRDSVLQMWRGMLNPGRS
inactive: [1] 0.002 | [2] -0.009 | [3] 0.015 | [5] 0.068

TMEM97 (UniProt Q5BJF2)
inactive: [1] 0.048 | [2] 0.015 | [3] -0.016 | [4] -0.081 | [5] -0.153

UBR5 (UniProt O95071)
inactive: [1] -0.011 | [2] 0.012 | [3] 0.012 | [4] -0.018 | [5] 0.01

TPD52L2 isoform 7 (UniProt O43399)
inactive: [1] 0.046 | [2] -0.036 | [3] -0.024 | [4] 0.024 | [5] -0.058

UBTF (UniProt P17480)
inactive: [1] -0.031 | [2] 0.028 | [3] -0.012 | [4] 0.007 | [5] 0.069

TUBB (UniProt P07437)
inactive: [1] 0.025 | [2] 0.027 | [3] -0.005 | [4] 0.014 | [5] -0.001

TUBGCP4 (UniProt Q9UGJ1)
inactive: [1] -0.005 | [2] 0.019 | [3] 0.012 | [4] -0.027 | [5] -0.007

UBE2L6 (UniProt O14933)
inactive: [1] -0.01 | [2] 0 | [3] -0.068 | [4] 0.032 | [5] 0.008

TMEM70 (UniProt Q9BUB7)
UniProt Q9BUB7, sequence (Q9BUB7 whole entry, looked up): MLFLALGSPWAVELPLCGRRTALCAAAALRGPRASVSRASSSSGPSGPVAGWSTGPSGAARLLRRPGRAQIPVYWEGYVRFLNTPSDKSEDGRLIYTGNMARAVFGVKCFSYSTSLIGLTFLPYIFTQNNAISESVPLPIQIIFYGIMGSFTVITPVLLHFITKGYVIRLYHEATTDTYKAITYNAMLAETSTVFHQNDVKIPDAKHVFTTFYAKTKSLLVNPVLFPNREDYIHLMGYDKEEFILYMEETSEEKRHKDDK
inactive: [1] -0.029 | [2] 0.045 | [3] 0.021 | [4] 0.013 | [5] -0.083

TLK2 isoform 2 (UniProt Q86UE8)
inactive: [1] 0.014 | [2] -0.027 | [3] 0.033 | [4] -0.015 | [5] -0.075

UBE2D1 (UniProt P51668)
UniProt P51668, sequence (P51668 whole entry, looked up): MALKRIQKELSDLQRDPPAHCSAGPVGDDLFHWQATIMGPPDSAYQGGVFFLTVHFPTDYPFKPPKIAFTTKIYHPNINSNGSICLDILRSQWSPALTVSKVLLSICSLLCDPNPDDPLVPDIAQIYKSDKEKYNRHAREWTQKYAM
inactive: [1] 0.056 | [2] 0.066 | [3] 0.02 | [4] -0.082 | [5] 0.016

TUBB4A (UniProt M0QYM7)
inactive: [1] -0.207 | [2] -0.162 | [3] 0.016 | [5] -0.074

TPM1 (UniProt H7BYY1)
inactive: [1] -0.028 | [2] 0.017 | [3] 0.059 | [4] 0.031 | [5] 0.023

TP53RK (UniProt Q96S44)
inactive: [1] 0.013 | [2] 0.021 | [3] -0.003 | [4] 0.073 | [5] 0.09

TGFBRAP1 (UniProt Q8WUH2)
inactive: [1] -0.035 | [2] 0.024 | [3] 0 | [4] 0.05 | [5] -0.014

TJP1 (UniProt G3V1L9)
inactive: [1] -0.025 | [2] -0.014 | [3] 0.127 | [4] 0.009 | [5] -0.007

TUBA3C (UniProt P0DPH7)
inactive: [1] 0.012 | [2] 0.022 | [3] 0.029 | [4] -0.017 | [5] -0.074

TCF12 isoform 3 (UniProt Q99081)
inactive: [1] 0.062 | [2] -0.072 | [3] 0.014 | [4] -0.048 | [5] -0.046

TOPBP1 (UniProt Q92547)
UniProt Q92547, sequence (Q92547 whole entry, looked up): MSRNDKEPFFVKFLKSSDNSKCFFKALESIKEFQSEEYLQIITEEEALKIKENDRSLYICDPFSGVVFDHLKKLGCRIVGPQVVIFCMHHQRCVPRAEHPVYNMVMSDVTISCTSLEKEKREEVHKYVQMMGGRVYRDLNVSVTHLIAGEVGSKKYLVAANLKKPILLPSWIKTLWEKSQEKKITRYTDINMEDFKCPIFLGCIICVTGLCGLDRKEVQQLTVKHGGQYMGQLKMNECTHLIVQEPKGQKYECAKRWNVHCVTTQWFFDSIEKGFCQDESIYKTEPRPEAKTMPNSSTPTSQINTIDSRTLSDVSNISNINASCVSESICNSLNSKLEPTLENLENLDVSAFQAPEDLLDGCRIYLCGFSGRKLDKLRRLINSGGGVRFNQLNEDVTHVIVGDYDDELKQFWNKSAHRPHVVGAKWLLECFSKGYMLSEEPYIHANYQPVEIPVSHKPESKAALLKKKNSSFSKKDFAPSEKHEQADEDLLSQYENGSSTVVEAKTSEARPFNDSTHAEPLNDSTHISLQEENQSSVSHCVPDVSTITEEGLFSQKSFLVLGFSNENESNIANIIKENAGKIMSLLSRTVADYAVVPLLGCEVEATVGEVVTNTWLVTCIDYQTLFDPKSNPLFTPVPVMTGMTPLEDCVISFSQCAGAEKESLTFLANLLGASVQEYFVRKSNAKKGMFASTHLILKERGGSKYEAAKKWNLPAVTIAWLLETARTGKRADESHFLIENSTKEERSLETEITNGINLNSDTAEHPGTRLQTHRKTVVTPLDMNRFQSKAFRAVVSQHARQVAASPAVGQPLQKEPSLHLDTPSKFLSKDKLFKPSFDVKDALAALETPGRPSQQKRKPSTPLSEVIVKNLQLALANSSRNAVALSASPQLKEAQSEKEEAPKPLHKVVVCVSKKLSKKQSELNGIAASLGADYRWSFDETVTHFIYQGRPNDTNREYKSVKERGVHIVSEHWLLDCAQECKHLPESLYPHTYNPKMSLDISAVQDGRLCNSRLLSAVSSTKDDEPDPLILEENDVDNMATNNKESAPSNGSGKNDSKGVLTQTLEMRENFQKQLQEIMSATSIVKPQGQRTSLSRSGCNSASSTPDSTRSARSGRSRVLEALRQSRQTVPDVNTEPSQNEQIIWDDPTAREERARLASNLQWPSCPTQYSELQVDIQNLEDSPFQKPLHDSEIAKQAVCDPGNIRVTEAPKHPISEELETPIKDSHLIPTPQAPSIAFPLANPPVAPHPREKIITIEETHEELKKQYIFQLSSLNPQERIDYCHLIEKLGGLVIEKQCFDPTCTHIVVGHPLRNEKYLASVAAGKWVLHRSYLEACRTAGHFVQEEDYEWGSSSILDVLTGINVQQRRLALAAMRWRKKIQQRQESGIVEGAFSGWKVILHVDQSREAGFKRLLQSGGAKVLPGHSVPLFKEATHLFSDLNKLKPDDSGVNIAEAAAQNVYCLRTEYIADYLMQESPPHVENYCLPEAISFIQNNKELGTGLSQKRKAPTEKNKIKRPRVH
inactive: [1] 0.012 | [2] 0.001 | [3] 0.026 | [4] -0.016 | [5] 0.099

TBL2 (UniProt Q9Y4P3)
inactive: [1] 0.01 | [2] 0.057 | [3] 0.033 | [4] 0.039 | [5] 0.071

TPM4 isoform 2 (UniProt P67936)
inactive: [1] -0.059 | [2] -0.012 | [3] 0.02 | [4] 0.053 | [5] 0.1

TRIM25 (UniProt Q14258)
UniProt Q14258, sequence (Q14258 whole entry, looked up): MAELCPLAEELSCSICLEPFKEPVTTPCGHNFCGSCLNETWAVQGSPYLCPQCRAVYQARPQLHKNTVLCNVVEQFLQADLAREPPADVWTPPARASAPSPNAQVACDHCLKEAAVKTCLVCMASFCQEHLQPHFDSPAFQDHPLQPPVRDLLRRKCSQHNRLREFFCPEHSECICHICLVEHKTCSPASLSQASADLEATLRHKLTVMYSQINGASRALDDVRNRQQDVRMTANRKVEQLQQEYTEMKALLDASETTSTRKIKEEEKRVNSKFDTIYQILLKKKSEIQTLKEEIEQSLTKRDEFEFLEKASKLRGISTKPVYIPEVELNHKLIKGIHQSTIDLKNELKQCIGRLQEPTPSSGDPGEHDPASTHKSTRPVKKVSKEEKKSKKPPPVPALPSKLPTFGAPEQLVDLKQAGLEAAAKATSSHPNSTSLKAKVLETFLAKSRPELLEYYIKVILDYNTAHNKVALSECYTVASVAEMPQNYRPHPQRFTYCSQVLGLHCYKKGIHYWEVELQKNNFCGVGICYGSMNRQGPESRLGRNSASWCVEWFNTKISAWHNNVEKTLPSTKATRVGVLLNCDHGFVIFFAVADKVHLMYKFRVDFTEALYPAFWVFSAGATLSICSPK
inactive: [1] 0.047 | [2] 0.001 | [3] 0.001 | [4] 0.013 | [5] 0.044

TRIP13 (UniProt Q15645)
inactive: [1] 0.006 | [2] 0.015 | [3] 0.018 | [4] 0.01 | [5] 0.049

UBR1 (UniProt Q8IWV7)
UniProt Q8IWV7, sequence (Q8IWV7 whole entry, looked up): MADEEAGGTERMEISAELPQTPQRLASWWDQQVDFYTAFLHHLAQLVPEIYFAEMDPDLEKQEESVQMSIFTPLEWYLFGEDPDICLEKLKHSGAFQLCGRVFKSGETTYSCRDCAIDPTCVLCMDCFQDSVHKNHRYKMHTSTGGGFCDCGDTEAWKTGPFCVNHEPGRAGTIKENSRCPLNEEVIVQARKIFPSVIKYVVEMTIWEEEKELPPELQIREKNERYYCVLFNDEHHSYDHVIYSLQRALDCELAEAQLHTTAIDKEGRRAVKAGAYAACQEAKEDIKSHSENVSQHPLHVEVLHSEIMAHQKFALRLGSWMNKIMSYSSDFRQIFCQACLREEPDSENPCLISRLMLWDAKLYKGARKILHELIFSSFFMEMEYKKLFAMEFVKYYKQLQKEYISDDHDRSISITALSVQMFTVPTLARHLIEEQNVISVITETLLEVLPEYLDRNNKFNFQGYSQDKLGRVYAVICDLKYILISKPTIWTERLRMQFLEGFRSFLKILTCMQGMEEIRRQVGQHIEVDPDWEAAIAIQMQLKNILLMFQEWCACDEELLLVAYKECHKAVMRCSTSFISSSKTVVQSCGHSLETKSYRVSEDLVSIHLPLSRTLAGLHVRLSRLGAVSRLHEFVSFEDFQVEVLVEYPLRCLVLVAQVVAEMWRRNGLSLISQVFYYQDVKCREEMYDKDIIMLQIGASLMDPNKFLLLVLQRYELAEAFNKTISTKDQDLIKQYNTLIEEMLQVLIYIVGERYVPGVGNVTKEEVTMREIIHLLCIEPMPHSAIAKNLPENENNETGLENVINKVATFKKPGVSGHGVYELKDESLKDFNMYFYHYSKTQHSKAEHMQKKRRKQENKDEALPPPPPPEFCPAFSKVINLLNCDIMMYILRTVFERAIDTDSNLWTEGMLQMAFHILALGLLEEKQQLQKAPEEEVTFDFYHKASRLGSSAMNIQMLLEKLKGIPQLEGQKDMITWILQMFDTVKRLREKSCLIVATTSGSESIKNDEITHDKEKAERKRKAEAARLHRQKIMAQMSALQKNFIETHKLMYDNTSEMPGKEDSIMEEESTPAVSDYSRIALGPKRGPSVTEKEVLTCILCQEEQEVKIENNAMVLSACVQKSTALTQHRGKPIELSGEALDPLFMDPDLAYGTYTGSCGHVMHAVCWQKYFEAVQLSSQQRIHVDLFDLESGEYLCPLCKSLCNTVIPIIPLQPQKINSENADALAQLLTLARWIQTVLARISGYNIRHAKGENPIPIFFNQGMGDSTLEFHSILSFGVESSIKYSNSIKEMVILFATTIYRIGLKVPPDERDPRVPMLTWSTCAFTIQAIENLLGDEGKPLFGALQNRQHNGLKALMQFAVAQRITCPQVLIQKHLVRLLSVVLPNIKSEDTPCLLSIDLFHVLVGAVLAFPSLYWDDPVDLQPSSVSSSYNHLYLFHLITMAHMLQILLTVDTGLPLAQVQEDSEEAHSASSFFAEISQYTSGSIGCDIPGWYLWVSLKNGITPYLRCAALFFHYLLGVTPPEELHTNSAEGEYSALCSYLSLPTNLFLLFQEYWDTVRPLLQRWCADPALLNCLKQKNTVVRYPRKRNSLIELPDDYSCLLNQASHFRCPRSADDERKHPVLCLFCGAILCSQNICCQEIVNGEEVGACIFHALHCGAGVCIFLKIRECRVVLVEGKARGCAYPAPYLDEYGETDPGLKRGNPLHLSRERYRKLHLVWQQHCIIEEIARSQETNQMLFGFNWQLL
inactive: [1] -0.032 | [2] 0.002 | [3] -0.026 | [4] 0.026 | [5] 0

TRIM44 (UniProt Q96DX7)
inactive: [1] 0.096 | [2] -0.126 | [3] -0.061 | [4] -0.031 | [5] 0.083

TOX4 (UniProt O94842)
inactive: [1] -0.011 | [2] 0.001 | [3] -0.021 | [4] -0.019 | [5] -0.146

TTLL12 (UniProt V9GY16)
inactive: [1] 0.022 | [2] 0.606 | [3] 0.066 | [5] -0.065

TPM4 (UniProt P67936)
inactive: [1] -0.003 | [2] 0.057 | [3] -0.021 | [4] -0.025 | [5] -0.04

UBL5 (UniProt Q9BZL1)
UniProt Q9BZL1, sequence (Q9BZL1 whole entry, looked up): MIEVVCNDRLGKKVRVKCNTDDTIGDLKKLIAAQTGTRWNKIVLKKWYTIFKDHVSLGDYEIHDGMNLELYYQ
inactive: [1] 0.063 | [2] 0.008 | [3] -0.06 | [4] 0.005 | [5] -0.167

TPST2 (UniProt O60704)
inactive: [1] -0.034 | [2] 0.021 | [3] -0.028 | [4] -0.054 | [5] -0.384

TRIM3 (UniProt O75382)
inactive: [3] 0.197

TNIK isoform 5 (UniProt Q9UKE5)
inactive: [1] 0.008 | [2] -0.009 | [4] -0.089 | [5] -0.041
